# Test results from the supplement of paper PMC10849652.
# Of roughly 7,900 targets only a part is listed; those with a hit were picked by preference. About 0.6% of all pairs of compound and target were hits. Unmarked numbers belong to inactive results.
# Tests used:
# Assay in all cases: log2 fold change, soluble protein after heating vs DMSO (PISA); higher = thermal stabilisation; K562 cells, 10 uM, 30 min; active = over 0.2 and 3.5 SD of the protein, either way, in both replicates (recomputed)
# [1] = compound: CC[C@@H]1C(=O)N(C)c2cnc(Nc3ccc(C(=O)NC4CCN(C)CC4)cc3OC)nc2N1C1CCCC1
# Procedure, shortened: (§1)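 K562 cells at 2×10^6 cells/mL were exposed to 10 μM compound for 30 min, then aliquots were heated for 3 min across 48°C-58°C, pooled, and extracted in PBS containing 0.5% NP-40 at 4°C. The supernatant after 21,000xg for 90 min was taken as soluble protein and measured by TMTpro 16plex LC-MS/MS with channel sums equalised. Thermal stability is reported relative to control samples, with values from duplicates. Fold changes are given on a log2 scale.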
# volasertib = compound: CC[C@@H]1C(=O)N(C)c2cnc(Nc3ccc(C(=O)N[C@H]4CC[C@H](N5CCN(CC6CC6)CC5)CC4)cc3OC)nc2N1C(C)C [volasertib]
# Procedure, shortened: as §1
# [2] = compound: CC[C@H](C)N1C=C(C2=C(C=C(C=C21)C3=CN=C(C=C3)N4CCNCC4)C(=O)NCC5=C(C=C(NC5=O)C)C)C
# Procedure, shortened: as §1
# epoxomicin = compound: CC[C@H](C)[C@@H](C(=O)N[C@@H]([C@@H](C)O)C(=O)N[C@@H](CC(C)C)C(=O)[C@]1(CO1)C)NC(=O)[C@H]([C@@H](C)CC)N(C)C(=O)C [epoxomicin]
# Procedure, shortened: as §1
# [3] = compound: CCn1c(C(=O)N(C2CC2)C2CC2)cc2c3c(ncn3C)c(Nc3cc(C)n(C)n3)nc21
# Procedure, shortened: as §1
# [4] = compound: CN(C)CC(=O)Nc1ccc2[nH]c(=O)c3ccccc3c2c1
# Procedure, shortened: as §1
# rosiglitazone = compound: CN(CCOC1=CC=C(C=C1)C[C@H]2C(=O)NC(=O)S2)C3=CC=CC=N3 (racemic) [rosiglitazone]
# Procedure, shortened: as §1
# [5] = compound: CN1C2=C(C3=C1C(=O)N(N=C3)CC4=CC(=CC=C4)N)SC(=C2)S(=O)C
# Procedure, shortened: as §1
# saracatinib = compound: CN1CCN(CCOc2cc(OC3CCOCC3)c3c(Nc4c(Cl)ccc5c4OCO5)ncnc3c2)CC1 [saracatinib]
# Procedure, shortened: as §1
# sotrastaurin = compound: CN1CCN(c2nc(C3=C(c4c[nH]c5ccccc45)C(=O)NC3=O)c3ccccc3n2)CC1 [sotrastaurin]
# Procedure, shortened: as §1
# alvocidib = compound: CN1CC[C@H](c2c(O)cc(O)c3c(=O)cc(-c4ccccc4Cl)oc23)[C@H](O)C1 [alvocidib]
# Procedure, shortened: as §1
# Tubastatin A = compound: CN1CCc2c(c3ccccc3n2Cc2ccc(C(=O)NO)cc2)C1 [Tubastatin A]
# Procedure, shortened: as §1
# [6] = compound: CNC(=O)C1=CC=CC=C1NC2=NC(=NC=C2Cl)NC3=C(C=C(C=C3)N4CCOCC4)OC
# Procedure, shortened: as §1
# defactinib = compound: CNC(=O)c1ccc(Nc2ncc(C(F)(F)F)c(NCc3nccnc3N(C)S(C)(=O)=O)n2)cc1 [defactinib]
# Procedure, shortened: as §1
# rucaparib = compound: CNCc1ccc(-c2[nH]c3cc(F)cc4c3c2CCNC4=O)cc1 [rucaparib]
# Procedure, shortened: as §1
# [7] = compound: CNc1nc(-c2ccc3c(N)n[nH]c3c2)cc(N2C[C@@H](C(=O)NC3CCCCC3)CC[C@H]2C)n1
# Procedure, shortened: as §1
# encorafenib = compound: COC(=O)N[C@@H](C)CNc1nccc(-c2cn(C(C)C)nc2-c2cc(Cl)cc(NS(C)(=O)=O)c2F)n1 [encorafenib]
# Procedure, shortened: as §1
# [8] = compound: COC(=O)[C@H](CCSC)NC(=O)C1=C(C=C(C=C1)NC[C@H](CS)N)C2=CC=CC=C2
# Procedure, shortened: as §1
# [9] = compound: CCn1cc(-c2ccnc3[nH]c(-c4cccc(CN(C)C)c4)cc23)c(-c2ccc(NC(=O)N(C)C)cc2)n1
# Procedure, shortened: as §1
# [10] = compound: CN1CCC(CNc2ccc3ncc(-c4cccc(OC(F)(F)F)c4)n3n2)CC1
# Procedure, shortened: as §1
# UniProt Q14849, sequence (Q14849 whole entry, looked up): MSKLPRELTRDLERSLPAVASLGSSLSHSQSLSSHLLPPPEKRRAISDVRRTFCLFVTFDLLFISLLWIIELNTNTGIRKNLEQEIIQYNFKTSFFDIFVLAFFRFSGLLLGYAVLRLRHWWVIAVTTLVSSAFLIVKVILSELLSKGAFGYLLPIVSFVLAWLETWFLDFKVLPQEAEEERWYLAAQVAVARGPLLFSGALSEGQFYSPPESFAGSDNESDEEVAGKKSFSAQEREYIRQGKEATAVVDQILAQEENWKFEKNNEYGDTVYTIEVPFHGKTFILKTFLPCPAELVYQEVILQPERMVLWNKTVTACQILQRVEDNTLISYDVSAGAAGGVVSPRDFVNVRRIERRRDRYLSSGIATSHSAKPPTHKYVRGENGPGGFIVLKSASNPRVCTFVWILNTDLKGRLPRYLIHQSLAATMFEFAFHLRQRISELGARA
# UniProt Q6ZRS2, sequence (Q6ZRS2 whole entry, looked up): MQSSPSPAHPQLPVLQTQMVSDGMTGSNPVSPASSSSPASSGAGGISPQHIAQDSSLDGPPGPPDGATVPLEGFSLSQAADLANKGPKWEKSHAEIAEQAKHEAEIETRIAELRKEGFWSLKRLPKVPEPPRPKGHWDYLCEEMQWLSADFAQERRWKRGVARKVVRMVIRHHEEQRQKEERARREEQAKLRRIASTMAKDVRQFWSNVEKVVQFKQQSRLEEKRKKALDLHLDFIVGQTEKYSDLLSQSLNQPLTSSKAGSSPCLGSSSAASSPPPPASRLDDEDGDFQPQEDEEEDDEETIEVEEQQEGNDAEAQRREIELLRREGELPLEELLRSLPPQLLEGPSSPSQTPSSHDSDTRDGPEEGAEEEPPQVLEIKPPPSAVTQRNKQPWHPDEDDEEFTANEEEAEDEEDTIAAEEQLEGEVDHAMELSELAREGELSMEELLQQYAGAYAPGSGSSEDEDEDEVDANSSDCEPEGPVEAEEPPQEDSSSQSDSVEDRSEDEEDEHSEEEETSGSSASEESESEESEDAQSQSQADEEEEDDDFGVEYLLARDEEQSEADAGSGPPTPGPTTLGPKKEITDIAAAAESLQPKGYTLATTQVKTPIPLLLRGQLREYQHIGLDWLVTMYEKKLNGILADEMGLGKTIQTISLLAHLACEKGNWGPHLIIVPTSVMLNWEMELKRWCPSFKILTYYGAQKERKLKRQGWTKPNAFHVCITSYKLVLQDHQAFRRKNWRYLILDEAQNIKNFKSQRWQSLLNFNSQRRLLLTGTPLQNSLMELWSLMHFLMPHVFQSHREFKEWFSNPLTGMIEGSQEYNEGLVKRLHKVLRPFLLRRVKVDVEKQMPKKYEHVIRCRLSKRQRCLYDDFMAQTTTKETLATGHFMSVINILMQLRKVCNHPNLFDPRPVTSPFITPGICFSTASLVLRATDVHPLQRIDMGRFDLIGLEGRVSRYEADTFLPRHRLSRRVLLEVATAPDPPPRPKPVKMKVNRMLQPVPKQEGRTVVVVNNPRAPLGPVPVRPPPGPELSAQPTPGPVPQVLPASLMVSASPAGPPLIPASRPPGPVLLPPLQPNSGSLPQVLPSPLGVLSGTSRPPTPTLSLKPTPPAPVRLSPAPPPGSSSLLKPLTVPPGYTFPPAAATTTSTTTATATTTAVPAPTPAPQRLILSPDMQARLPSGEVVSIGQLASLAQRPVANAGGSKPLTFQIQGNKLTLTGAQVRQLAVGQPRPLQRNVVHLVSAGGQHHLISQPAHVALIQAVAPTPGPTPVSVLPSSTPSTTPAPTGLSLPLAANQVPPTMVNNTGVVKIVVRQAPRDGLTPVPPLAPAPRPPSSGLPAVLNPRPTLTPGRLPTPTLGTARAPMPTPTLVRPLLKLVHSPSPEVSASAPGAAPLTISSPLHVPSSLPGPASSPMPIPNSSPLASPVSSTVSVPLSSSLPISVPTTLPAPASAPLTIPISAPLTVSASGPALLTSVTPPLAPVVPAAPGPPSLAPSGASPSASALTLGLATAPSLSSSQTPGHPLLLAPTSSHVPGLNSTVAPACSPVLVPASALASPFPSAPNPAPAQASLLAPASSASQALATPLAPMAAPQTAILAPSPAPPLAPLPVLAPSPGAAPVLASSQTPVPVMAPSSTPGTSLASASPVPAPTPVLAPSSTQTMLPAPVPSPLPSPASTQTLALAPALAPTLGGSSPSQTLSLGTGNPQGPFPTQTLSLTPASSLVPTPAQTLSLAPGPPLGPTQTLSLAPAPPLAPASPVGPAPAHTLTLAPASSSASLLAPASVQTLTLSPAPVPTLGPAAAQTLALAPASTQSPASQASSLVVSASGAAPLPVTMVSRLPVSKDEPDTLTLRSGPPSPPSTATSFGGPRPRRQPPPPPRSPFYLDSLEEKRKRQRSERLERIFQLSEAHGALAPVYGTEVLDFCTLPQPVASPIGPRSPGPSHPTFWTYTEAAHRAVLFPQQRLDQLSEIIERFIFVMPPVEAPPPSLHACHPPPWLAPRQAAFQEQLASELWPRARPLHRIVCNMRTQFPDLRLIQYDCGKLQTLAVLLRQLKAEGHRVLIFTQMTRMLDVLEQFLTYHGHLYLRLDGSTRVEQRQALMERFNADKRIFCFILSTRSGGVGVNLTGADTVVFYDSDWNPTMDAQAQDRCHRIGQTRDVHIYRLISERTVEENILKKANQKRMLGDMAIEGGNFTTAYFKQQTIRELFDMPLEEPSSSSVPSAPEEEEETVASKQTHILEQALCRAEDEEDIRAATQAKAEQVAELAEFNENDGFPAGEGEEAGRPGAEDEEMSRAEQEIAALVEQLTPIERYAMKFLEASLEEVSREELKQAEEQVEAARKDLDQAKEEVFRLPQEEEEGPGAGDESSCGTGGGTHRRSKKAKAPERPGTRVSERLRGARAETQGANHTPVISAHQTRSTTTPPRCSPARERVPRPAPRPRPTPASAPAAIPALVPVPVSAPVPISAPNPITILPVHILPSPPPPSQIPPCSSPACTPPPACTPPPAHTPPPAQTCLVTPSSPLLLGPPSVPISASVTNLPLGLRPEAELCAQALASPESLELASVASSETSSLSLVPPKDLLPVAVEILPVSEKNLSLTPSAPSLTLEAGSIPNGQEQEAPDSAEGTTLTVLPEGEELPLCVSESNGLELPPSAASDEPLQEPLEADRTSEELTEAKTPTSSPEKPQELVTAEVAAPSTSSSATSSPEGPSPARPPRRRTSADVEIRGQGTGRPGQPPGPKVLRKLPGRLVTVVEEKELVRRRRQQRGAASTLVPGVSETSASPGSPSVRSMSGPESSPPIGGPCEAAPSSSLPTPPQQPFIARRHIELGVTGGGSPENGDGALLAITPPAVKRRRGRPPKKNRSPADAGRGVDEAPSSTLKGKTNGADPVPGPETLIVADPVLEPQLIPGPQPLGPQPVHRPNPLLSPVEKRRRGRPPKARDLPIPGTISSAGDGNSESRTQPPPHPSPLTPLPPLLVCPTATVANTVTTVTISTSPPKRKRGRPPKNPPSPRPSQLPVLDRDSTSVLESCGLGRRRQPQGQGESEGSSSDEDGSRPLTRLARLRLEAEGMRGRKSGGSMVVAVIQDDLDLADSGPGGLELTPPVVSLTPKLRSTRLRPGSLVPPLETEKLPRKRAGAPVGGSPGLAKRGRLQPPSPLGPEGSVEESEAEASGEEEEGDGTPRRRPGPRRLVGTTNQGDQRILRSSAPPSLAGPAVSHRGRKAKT
# UniProt Q9BZD2, sequence (Q9BZD2 whole entry, looked up): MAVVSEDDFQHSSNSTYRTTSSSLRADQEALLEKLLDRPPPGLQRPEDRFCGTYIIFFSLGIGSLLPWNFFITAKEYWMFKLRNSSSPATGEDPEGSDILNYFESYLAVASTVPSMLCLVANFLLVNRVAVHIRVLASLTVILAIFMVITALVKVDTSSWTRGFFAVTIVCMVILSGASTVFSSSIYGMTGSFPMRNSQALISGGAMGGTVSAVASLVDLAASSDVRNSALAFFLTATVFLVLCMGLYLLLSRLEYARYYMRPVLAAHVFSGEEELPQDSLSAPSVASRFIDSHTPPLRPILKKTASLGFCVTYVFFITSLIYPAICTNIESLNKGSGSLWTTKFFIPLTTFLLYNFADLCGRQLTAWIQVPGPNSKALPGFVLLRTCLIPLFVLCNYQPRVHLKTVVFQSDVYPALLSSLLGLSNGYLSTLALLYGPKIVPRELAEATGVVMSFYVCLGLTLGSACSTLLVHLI
# UniProt O60749, sequence (O60749 whole entry, looked up): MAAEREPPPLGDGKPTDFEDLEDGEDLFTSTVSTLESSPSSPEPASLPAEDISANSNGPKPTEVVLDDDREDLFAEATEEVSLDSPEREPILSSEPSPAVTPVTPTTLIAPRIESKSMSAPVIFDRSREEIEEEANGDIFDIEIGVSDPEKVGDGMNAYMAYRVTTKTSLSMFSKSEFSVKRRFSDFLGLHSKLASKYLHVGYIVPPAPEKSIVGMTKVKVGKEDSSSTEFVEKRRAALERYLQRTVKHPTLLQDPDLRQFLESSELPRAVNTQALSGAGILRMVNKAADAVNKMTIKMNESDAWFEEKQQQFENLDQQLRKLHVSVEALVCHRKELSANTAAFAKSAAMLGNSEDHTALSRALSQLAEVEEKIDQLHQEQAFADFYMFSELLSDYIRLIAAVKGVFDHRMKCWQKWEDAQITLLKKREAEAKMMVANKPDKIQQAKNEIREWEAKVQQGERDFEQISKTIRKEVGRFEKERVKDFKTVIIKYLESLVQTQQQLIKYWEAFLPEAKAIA
Target,log2 fold change [1],log2 fold change (volasertib),log2 fold change [2],log2 fold change (epoxomicin),log2 fold change [3],log2 fold change [4],log2 fold change (rosiglitazone),log2 fold change [5],log2 fold change (saracatinib),log2 fold change (sotrastaurin),log2 fold change (alvocidib),log2 fold change (Tubastatin A),log2 fold change [6],log2 fold change (defactinib),log2 fold change (rucaparib),log2 fold change [7],log2 fold change (encorafenib),log2 fold change [8],log2 fold change [9],log2 fold change [10]
SLC29A3 (UniProt Q9BZD2),0.171,0.007,0.05,-0.048,0.047,0.002,-0.049,-0.161,0.089,0.056,0.045,0.092,0.105,0.013,-0.083,-0.018,-0.05,0.055,–,–
SUN1 isoform 9 (UniProt O94901),0.13,0.018,-0.065,-0.021,0.027,0.002,–,0.037,-0.023,-0.178,0,-0.048,-0.108,0.049,0.083,-0.038,-0.018,-0.029,0.135,-0.111
SRCAP (UniProt Q6ZRS2),0.068,-0.207,-0.059,–,0.066,0.121,0.01,-0.001,0.032,-0.045,-0.279,-0.486 (active),-0.069,-0.004,-0.058,-0.028,0.009,-0.015,-0.041,-0.006
SUPT5H isoform 2 (UniProt O00267),–,–,–,–,–,0.149,–,–,–,–,–,–,–,-0.005,–,–,–,-0.058,–,–
SREBF1 isoform 4 (UniProt P36956),-0.511,–,–,-0.035,-0.047,–,0.025,0.198,0.077,–,–,–,0.033,–,-0.164,0.045,0.044,–,–,–
SNX2 isoform 2 (UniProt O60749),-0.194,-0.06,–,0.034,–,-0.161,0.076,0.086,-0.002,0.003,-0.078,–,–,-0.155,0.024,0.176,-0.141,0.097,–,–
SMARCA4 (UniProt P51532),0.019,0.121,–,0,-0.245,-0.191,0.065,0.177,-0.303,-0.086,-0.068,–,-0.17,0.134,0.099,-0.091,0.049,0.022,0.119,-0.046
STARD3 (UniProt Q14849),–,0.115,0.091,-0.019,0.053,-0.037,0.024,-0.064,-0.043,-0.028,0.035,0.013,-0.02,-0.035,–,0.028,–,-0.014,0.039,-0.386 (active)
